Compound activity (PubChem BioAssay)
mcGAS RapidFire: blocks mouse cGAS cGAMP production | actives 0.18% (n = 130,000) | Q8C6L5 | inhibition, % at 12.5 µM | recombinant mouse cGAS, cGAMP by RapidFire MS | AID 1259397;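 active = inhibition of cGAS enzyme activity at or above 60%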;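 note: enzyme stimulated by 45 bp dsDNA with ATP and GTP substrates; cGAMP share of summed cGAMP plus half ATP and half GTP signals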
Target sequence (Q8C6L5 whole entry, looked up): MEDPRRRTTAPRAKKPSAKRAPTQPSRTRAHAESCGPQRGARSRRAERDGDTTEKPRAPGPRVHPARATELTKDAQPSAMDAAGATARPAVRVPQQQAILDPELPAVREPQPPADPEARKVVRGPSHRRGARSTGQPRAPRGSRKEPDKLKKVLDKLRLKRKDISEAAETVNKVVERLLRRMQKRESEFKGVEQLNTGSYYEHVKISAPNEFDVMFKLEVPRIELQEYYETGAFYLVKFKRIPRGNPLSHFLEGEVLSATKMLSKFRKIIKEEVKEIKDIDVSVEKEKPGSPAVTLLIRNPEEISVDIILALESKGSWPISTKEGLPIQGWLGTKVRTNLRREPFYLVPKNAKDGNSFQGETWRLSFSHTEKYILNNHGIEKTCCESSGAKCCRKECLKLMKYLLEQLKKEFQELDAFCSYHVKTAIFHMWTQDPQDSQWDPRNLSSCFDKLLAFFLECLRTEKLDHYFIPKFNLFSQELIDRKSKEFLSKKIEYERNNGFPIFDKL
Numbers stand for hits. This is one part of a sample in which hits are shown more often than they occur.

Screening CCOc1cc(/C=C2/SC(=S)N(CC(=O)O)C2=O)c(Br)c(Br)c1O returned mcGAS RapidFire inactive.
`O=c1c2sccc2nc(SCc2cc(=O)n3cc(Cl)ccc3n2)n1C1CC1` gave mcGAS RapidFire inactive.
`O=C(CSc1nncn1-c1ccccc1)NCCc1ccccc1` gave mcGAS RapidFire inactive.
Screening CC1C(c2ccccc2)=[N+]([O-])C(C)(c2ccc(F)cc2)N1O (stereo not drawn) returned mcGAS RapidFire inactive.
C[C@@H](c1ccccc1)N1CCC1C(O)(c1ccccc1)c1ccccc1 (stereo partly drawn) was read as mcGAS RapidFire inactive.
`CN(Cc1ccccc1)C(=O)c1cc2c(c(S(N)(=O)=O)c1)CCC2` gave mcGAS RapidFire inactive.
Screening CC(C)c1nc(CCCN(C)C)n(-c2cccc(Cl)c2)n1 returned mcGAS RapidFire inactive.
Screening S=c1[nH]nc(-c2sc3ccccc3c2Cl)o1 returned mcGAS RapidFire 92.
`CC1CC(C)CN(C(=O)CN2C(=O)NC(C)(c3cc4ccccc4o3)C2=O)C1` (stereo not drawn) gave mcGAS RapidFire inactive.
`c1ccc2c(c1)ncn2-c1ccc(CN2CCCC2)cc1` gave mcGAS RapidFire inactive.
`O=C1N[C@H]2[C@H](CS(=O)(=O)[C@H]2CCCCC(=O)OCc2ccc(Cl)cc2Cl)N1` gave mcGAS RapidFire inactive.
Cn1c(-c2ccccc2)nnc1C(C#N)C(=O)C1CC=CCC1 (stereo not drawn) was read as mcGAS RapidFire inactive.
Screening Cc1cc2n(c1)CCn1c(C)ccc1-2 returned mcGAS RapidFire inactive.
Screening COCCNc1ncc2c(n1)c(=O)c(C#N)c1[nH]c3ccc(Br)cc3c(=O)n12 returned mcGAS RapidFire inactive.
CCC(C)Nc1nc(-c2ccc(Cl)cc2)cs1 (stereo not drawn) was read as mcGAS RapidFire inactive.
Screening CCC1(CC)N([O-])C(C)=C(c2ccccc2)[N+]1=O returned mcGAS RapidFire 79.
`CC(=O)OCC1=C(C(=O)O)N2C(=O)C(NC(=O)Cc3ccccc3)C2SC1` (stereo not drawn) gave mcGAS RapidFire inactive.
`N#CC(=Cc1ccc(Br)cc1)c1nnc2n1CCCCC2` gave mcGAS RapidFire 60.4.
CCNC(=O)C1(C)CCN1CCC(=O)c1ccc(Br)cc1 (stereo not drawn) was read as mcGAS RapidFire inactive.
Screening O=C(CCn1cncn1)N1CCCC(CCc2ccccc2C(F)(F)F)C1 (stereo not drawn) returned mcGAS RapidFire inactive.
Screening O=C(O)C1CSC(c2cc(Br)c(O)c(Br)c2)N1 (stereo not drawn) returned mcGAS RapidFire 87.4.
Cc1ccc(C=Cc2sc3ccccc3[n+]2CCCS(=O)(=O)O)cc1 was read as mcGAS RapidFire 86.
Screening COCCN(Cc1ccsc1)C(=O)C1CC(=O)N(c2ccc(C)c(C)c2)C1 (stereo not drawn) returned mcGAS RapidFire inactive.
For COc1cc(/C=C/c2ccc(O)c(OC)c2)ccc1O the results were mcGAS RapidFire inactive.
Screening O=C(Nc1nncs1)c1cn(-c2ccccc2Br)nn1 returned mcGAS RapidFire 71.
`CCCn1nc2c(c1C)C(CCSC)CC(=O)N2` (stereo not drawn) gave mcGAS RapidFire inactive.
Screening O=C(c1ccc2nc(Cc3ccccc3F)oc2c1)N1CCN2CCCC2C1 (stereo not drawn) returned mcGAS RapidFire inactive.
For CCn1nc(C(C)(C)C)cc1C(=O)N1CCc2c(cnn2-c2ccc(S(C)(=O)=O)cc2)C1 the results were mcGAS RapidFire inactive.
For CC(C)CS(=O)(=O)NC(=O)c1ccc2ccccc2n1 the results were mcGAS RapidFire inactive.
`CC(=O)c1cc(-c2ccccc2)n(CC(=O)O)c1C` gave mcGAS RapidFire inactive.
For O=C(CC(=O)NC1CCC(O)CC1)Nc1ccc(F)c(Cl)c1 (stereo not drawn) the results were mcGAS RapidFire inactive.
Screening N#CC(=Cc1ccc([N+](=O)[O-])o1)c1nc(C2CC2)cs1 returned mcGAS RapidFire inactive.
For O=c1cc(-c2ccccc2)n2c(=S)[nH]nc2[nH]1 the results were mcGAS RapidFire 67.8.
`Cc1ccccc1CN1C(=O)CON=C1c1ccc(N(C)C)cc1` gave mcGAS RapidFire inactive.
COc1ccccc1OCCNS(=O)(=O)c1ncn(C)c1Cl was read as mcGAS RapidFire inactive.
For COc1ccc(Cl)cc1CN1C(=O)CON=C1c1ccc(C)cc1 the results were mcGAS RapidFire 63.2.
N#CC(C(=O)COc1cc(F)ccc1F)c1nc2ccccc2s1 (stereo not drawn) was read as mcGAS RapidFire inactive.
`Cc1nn(-c2ccc(Cl)nn2)c2c1C(c1ccccc1OCC(C)C)CC(=O)N2` (stereo not drawn) gave mcGAS RapidFire inactive.
NC(Cc1ccc(O)cc1)C(=O)O (stereo not drawn) was read as mcGAS RapidFire inactive.
For CCc1nc(C)sc1CNC(C)Cn1ccnc1 (stereo not drawn) the results were mcGAS RapidFire inactive.
N#Cc1cc2[nH]c3ccccc3c2n(-c2ccc([N+](=O)[O-])cc2)c1=N was read as mcGAS RapidFire inactive.
`Cc1cccc(N2C(=O)N(c3cccc(Cl)c3)C3CS(=O)(=O)CC32)c1` (stereo not drawn) gave mcGAS RapidFire inactive.
Cc1cccc(C(=O)N2CCCC(CO)(Cc3ccccc3C)C2)n1 (stereo not drawn) was read as mcGAS RapidFire inactive.
Screening CCSc1nnc2c3ccccc3n(C)c2n1 returned mcGAS RapidFire inactive.
For Cc1cc(NC(=O)c2ccc(N3CCCC3=O)cc2)ccn1 the results were mcGAS RapidFire inactive.
For N#CC(=Cc1ccc(F)cc1)c1nnc2n1CCCCC2 the results were mcGAS RapidFire inactive.
CCOC(=O)Oc1cc2oc(=O)sc2cc1Br was read as mcGAS RapidFire 74.3.
COc1cc(/C=c2\sc3nc4cc(Br)cnc4n3c2=O)ccc1O was read as mcGAS RapidFire 71.5.
CC1CCCCC1NC(=O)CSc1nncs1 (stereo not drawn) was read as mcGAS RapidFire inactive.
Screening CC1(C)Cc2c(cnn2-c2ccc([N+](=O)[O-])cc2)-c2[nH]c3ccccc3c21 returned mcGAS RapidFire 76.3.
`CCOC(=O)c1c[nH]cc(C)c1=O` gave mcGAS RapidFire inactive.
Screening COC(=O)CSC1=NS(=O)(=O)c2ccccc2N1 returned mcGAS RapidFire inactive.
For CC(C)C(=O)N1CCN(Cn2nc(-c3ccc(F)cc3)oc2=S)CC1 the results were mcGAS RapidFire inactive.
Screening Cc1cc(-c2nnc3sc(-c4ccc5ccccc5n4)nn23)n[nH]1 returned mcGAS RapidFire inactive.
CCOC(=O)c1c(NC(=O)c2cc3ccccc3o2)sc(C(N)=O)c1C was read as mcGAS RapidFire inactive.
CN(Cc1ccn(-c2ccccc2)n1)CC1CCCC1 was read as mcGAS RapidFire inactive.
For Cc1nc2c3ccccc3ncn2n1 the results were mcGAS RapidFire inactive.
Cc1nnc2sc(-c3cccc(NC(=S)NC(=O)c4cc5ccccc5o4)c3)nn12 was read as mcGAS RapidFire inactive.
Screening COc1ccc(CCNC(=O)N2CCN(CC(C)C)C(=O)C2C)cc1 (stereo not drawn) returned mcGAS RapidFire inactive.
